The whole screen tested about 310,000 compounds, of which about 17,000 (5.5%) were called active. Where a call stands in place of a potency, no number is given. Another 11% or so got no clear call; they are omitted. The call rests on the fitted dose curve; in most records, active means well fitted inhibition curve with a large enough effect; inconclusive means small, poorly fitted or top-dose-only effect, or effect the other way; inactive means no such curve, though single readings can be large or run the other way. This excerpt belongs to a sample that is enriched for actives.

Among the data in PubChem BioAssay AID2551 (National Center for Advancing Translational Sciences (NCATS), 2010) are Potency values, retold here.
Potency means the concentration at half of the fitted maximal effect.

Sequence of Nuclear receptor ROR-gamma (Mus musculus) (P51450 whole entry, looked up, the tested form may be a part): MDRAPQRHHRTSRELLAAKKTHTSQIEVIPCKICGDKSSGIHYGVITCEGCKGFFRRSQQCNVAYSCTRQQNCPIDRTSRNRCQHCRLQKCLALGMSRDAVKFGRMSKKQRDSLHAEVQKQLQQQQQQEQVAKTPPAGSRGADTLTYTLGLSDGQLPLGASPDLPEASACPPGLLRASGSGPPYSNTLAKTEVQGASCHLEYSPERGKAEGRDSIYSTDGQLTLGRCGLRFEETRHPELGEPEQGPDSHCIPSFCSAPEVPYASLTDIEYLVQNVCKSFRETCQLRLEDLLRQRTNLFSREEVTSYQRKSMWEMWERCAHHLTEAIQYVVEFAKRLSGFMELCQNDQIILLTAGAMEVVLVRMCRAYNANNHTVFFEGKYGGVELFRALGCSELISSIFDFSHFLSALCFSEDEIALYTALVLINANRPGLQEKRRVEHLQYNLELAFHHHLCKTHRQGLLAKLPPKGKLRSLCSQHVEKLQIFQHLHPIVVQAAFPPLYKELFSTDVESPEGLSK

The target of the assay is Nuclear receptor ROR-gamma (Mus musculus) (UniProt P51450). Nature of the assay: qHTS for inhibitors of ROR gamma transcriptional activity. Further: nearly all actives have a fitted effect of over 60% in size. The note with it: Drosophila S2 Gal4-RORgamma UAS-luciferase reporter, 20 h; series mostly up to 53.6 µM. The method, boiled down:
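A Gal4/UAS one-hybrid system in insect cells: metallothionein-promoter Gal4–ROR gamma fusion plus Photinus luciferase reporter. Copper sulfate 700 uM final, 20 hr ambient incubation, luminescent detection after 10 min with reagent.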
Background: In qHTS, concentration-response curves come from the screen itself.
For the compound `Cc1cccc(COc2ccccc2/C=N/Nc2ccc([N+](=O)[O-])cc2)c1`, the Potency result was “inactive”.
For the compound `COc1ccc(NC(=O)COc2ccc(C(=O)c3ccc(F)cc3)cc2)cc1S(N)(=O)=O`, the Potency entry is “inactive”.
`CC1CC(C)CN(CCCNC(=O)Cn2ncc3c([nH]c4ccccc43)c2=O)C1` (stereo not given): the Potency entry was “inactive”.
On to `Cc1cccc(NC(=O)C2CCN(C(=O)NC3CCCCC3)CC2)c1`, for which the Potency result is “inactive”.
With `Cc1ccccc1NC(=S)NC(=O)Cc1ccc(Cl)cc1` the figure was 7.94 µM (active); with `CC1CC(C)CN(C(=O)C2CC(=O)N(c3ccc(F)cc3)C2)C1` (stereo not given), “inactive”.
The result for `CCn1c(=S)[nH]c2sc3c(c2c1=O)CCCCC3` reads 0.447 µM (active); that for `COC(=O)c1c(NC(=O)C(=O)N2CCCCC2)sc2c1CC(C)(C)OC2`, “inactive”; that for `O=S(=O)(NCc1ccc(Cl)cc1Cl)c1cccs1`, “inactive”.
Turning to `Cc1ccc(CNC(=O)Cn2cnc(S(=O)(=O)N3CCCCC3)c2)o1`, the Potency result is “inactive”.
With `O=C(CCN1c2ccccc2Sc2ccccc21)Nc1ccccc1` the entry was “inactive”; with `Cc1cc(-c2ccc(S(=O)(=O)N3CCN(c4cccc(C(F)(F)F)c4)CC3)s2)on1`, “inactive”; with `CC(=O)c1cc(CN2CCC(n3nccc3NC(=O)c3ccccc3Cl)CC2)cs1`, “inactive”.
With `COc1ccc(C(=O)NC(=S)Nc2ccc(N3CCCC3)cc2)cc1OC` the figure was 0.447 µM (active).
As to `COc1ccc(-c2cc(=O)oc3cc(OC(C)C(=O)NCC4CCC(C(=O)O)CC4)ccc23)cc1` (stereo not given), the Potency result is “inactive”.
With `CC(C(=O)Nc1ccc(O)c(C(=O)O)c1)N1C(=O)/C(=C/c2cccs2)SC1=S` (stereo not given), the Potency result was “inactive”.
The result for `O=C(NNC(=S)Nc1ccc(F)cc1)[C@H]1C[C@@H]1c1ccccc1` reads “inactive”; that for `C/C(=N\OCC(=O)O)c1ccc(Cl)cc1`, “inactive”; that for `COC(=O)C1(C)CC1(c1ccccc1)c1ccccc1` (stereo not given), “inactive”.
The result for `N#CCC(=O)N/N=C/c1cn(Cc2ccc3ccccc3c2)c2ccccc12` reads 12.6 µM (active); that for `Cc1cc(C(F)F)nn1CC(=O)NC1CCCCCC1`, “inactive”; that for `COc1ccccc1N(C)C(=O)c1cc(S(=O)(=O)N2CCc3ccccc32)cn1C`, “inactive”.
With `Cc1onc(-c2ccccc2)c1C(=O)NNC(=S)NC(=O)c1ccc(F)cc1` the figure was 3.98 µM (active).
As for `COc1ccc(O)c(C=Nc2cc(C)on2)c1`, the Potency entry is “inactive”.
Take `COc1ccc(CCN2CC(C(=O)NCCN3CCNC3=O)CCC2=O)cc1` (stereo not given): the Potency result is “inactive”.
The result for `OCCN1CCN(C(=S)c2ccc(-c3ccccc3)cc2)CC1` reads “inactive”.
For `CCOC(=O)CNC(=O)/C(=C\c1ccc(F)cc1)NC(=O)c1ccccc1`, the Potency entry is “inactive”.
For `COc1cc2c(C(=O)N(C)c3cc(Cl)ccc3OC)cn(C)c(=O)c2cc1OC`, the Potency result was “inactive”.
For the compound `COc1ccc(CC(=O)Nc2ccc(C(=O)NC(C)(C)C)cc2)cc1`, the Potency entry is “inactive”.
Take `CC(C)n1c(=S)[nH]c2cc(C(F)(F)F)ccc21`: the Potency is 0.891 µM (active).
The result for `O=C(CO/N=C/c1ccccc1O)NNC(=O)c1ccccc1Cl` reads 20 µM (active); that for `CC(=O)Nc1ccc(S(=O)(=O)Oc2ccc(Br)cc2C(=S)N2CCOCC2)cc1`, “inactive”.
As to `O=C(Nc1ccccc1F)c1ccc2c(c1)OCO2`, the Potency result was “inactive”.
With `COC(=O)CSc1nccc(-c2cccs2)n1` the entry was “inactive”; with `O=C(COc1ccc(Cl)cc1)Nc1ccccc1CO`, “inactive”.
With `CCn1c(SCC(=O)NC2CC2)nnc1-c1ccccn1` the entry was “inactive”; with `O=c1[nH]c(CCl)nc2cc(-c3ccc(Cl)cc3)sc12`, 7.08 µM (active); with `CC(C)=CCCC(C)CN1CCC(n2nccc2NC(=O)c2ccccc2)CC1` (stereo not given), “inactive”.
The result for `Cc1ccc(NS(=O)(=O)c2ccc(-c3coc(C)n3)cc2)c(C)c1` reads “inactive”.
Consider `O=c1[nH]n(-c2cccc(Cl)c2)c2ncccc12`, for which the Potency entry is “inactive”.
Regarding `COc1cccc(CN(C)CC2CCCN(CCc3ccc(Cl)cc3)C2)c1OC` (stereo not given), the Potency entry is “inactive”.
The result for `COc1cccc(N(CC(=O)NCc2ccccc2)C(=O)CCC(=O)Nc2nccs2)c1` reads “inactive”; that for `O=C(Nc1cccc(C(F)(F)F)c1)c1cnccn1`, “inactive”.
For the compound `COc1ccccc1-c1n[nH]c2c1[C@H](C)CC[C@H]2C(C)C`, the Potency was 3.16 µM (active).
The result for `CCOC(=O)c1cccc(NC(=O)CCc2nnc3ccc(N4CCOCC4)nn23)c1` reads “inactive”.
With `CN1C(=O)CN2CCc3ccccc3C2c2cc(Cl)ccc21` (stereo not given), the Potency entry was “inactive”.
`CCOCCCN1C(=O)C2C(C(=O)Nc3ccc(OCC)cc3)C3C=CC2(O3)C1C(=O)NC1CCCCC1` (stereo not given): the Potency result was “inactive”.
In the case of `CC(NC(=O)c1cc2cc(Cl)ccc2oc1=N)c1ccccc1` (stereo not given), the Potency entry was “inactive”.
For the compound `COc1cccc2sc(N(CCCN(C)C)C(=O)CCS(=O)(=O)c3ccccc3)nc12`, the Potency was 11.2 µM (active).
Take `CCC(C(=O)NCc1cccnc1)n1nc(C)c2sc3ccccc3c2c1=O` (stereo not given): the Potency result was “inactive”.
The result for `Cc1cccc(N2CCN(C(=O)/C=C/c3ccco3)CC2)c1C` reads “inactive”; that for `Cc1nc2ccccc2cc1O`, “inactive”; that for `O=C1CCNCCN1[C@H](CO)Cc1ccccc1`, “inactive”.
For `COc1cccc(CSc2nc3nc(C)cc(C)n3n2)c1`, the Potency result is “inactive”.
As for `Cc1cc(-c2n[nH]c(=S)n2/N=C/C(Br)=C/c2ccccc2)n[nH]1`, the Potency is 12.6 µM (active).
Consider `Cc1ccc(-c2ccc(/C=N/NC(=O)CN3CCOCC3)o2)cc1[N+](=O)[O-]`, for which the Potency result is “inactive”.
The result for `Cc1cc(C)nc(S/C=C/C(=O)c2ccccc2)n1` reads 6.31 µM (active); that for `O=C(CCCO)N/N=C/c1cc(Br)ccc1O`, 3.98 µM (active).
With `COc1ccc2oc(=N)c(C(=O)Nc3ccc(Br)cc3)cc2c1` the entry was “inactive”; with `COc1cc(NS(=O)(=O)c2ccc(NC(=S)NC(=O)c3ccc(Br)cc3)cc2)ncn1`, “inactive”; with `O=C(NCCc1ccccc1)c1ccc(OCCOc2ccccc2)cc1`, “inactive”.
The result for `CC(C)c1ccc(/C=C/C(=O)NNC(=O)c2cccnc2)cc1` reads “inactive”; that for `CC(=O)c1cccc(NC(=S)N2CCN(S(C)(=O)=O)CC2)c1`, “inactive”.
As to `Cc1nn(C(C)(C)C)c(OC(=O)CC(C)C)c1S(=O)(=O)c1ccccc1`, the Potency entry is “inactive”.
With `Cc1cc(N=Nc2ccc3ccccc3c2)ccc1O` the figure was 11.2 µM (active); with `C/C(=N\NC(=O)Cc1ccc(F)cc1)c1ccc(F)cc1`, “inactive”.
On to `COc1cc(OC)cc(C(=O)NCCSCc2ccc(Cl)cc2)c1`, for which the Potency result was “inactive”.
In the case of `O=C(Nc1ccnc(-c2ccncc2)n1)c1cccs1`, the Potency entry is “inactive”.
With `O=C(NC1CC1)c1cccc(Br)c1` the entry was “inactive”; with `Cn1c(-c2sc3cc(C(F)(F)F)cnc3c2-c2ccccc2)n[nH]c1=S`, 2.82 µM (active).
Regarding `COc1ccc(OC)c(C(=O)CSc2nnc(-c3cccs3)o2)c1`, the Potency was 7.08 µM (active).
The result for `CC(C)(C)NS(=O)(=O)c1ccc(NC(=O)C2CCCO2)cc1` (stereo not given) reads “inactive”.
The result for `COc1cnc(-c2ccccn2)nc1Oc1ccc(C(C)(C)C)cc1` reads 5.62 µM (active); that for `CCCC(=O)N1CCC(CCC(=O)NC2CC2)CC1`, “inactive”; that for `Cc1ccc(NC(=O)c2c(NC(=O)CCC(=O)O)sc3c2CCCCC3)cc1`, “inactive”.
